These results are taken from PubChem BioAssay.

Each structure is given as a SMILES string. Calls of active or inactive are those of the source.

For one assay, the target named is Albumin (Bos taurus) (UniProt P02769). As to the kind of experiment: bovine serum albumin binders on microarray, profiling panel, artefact control for SMM control protein annotation, biochemical, small-molecule microarray, Alexa647 label, 635/667 nm fluorescence (AID 1118).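 Further: score merges 667 nm emission intensity and signal-to-noise per printed compound spot.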 Particulars: BSA-A647 binding, fluorescence 635 nm, higher = more signal.
A short description of assay [1]: small-molecule microarray binders of probe aXIP, primary screen, biochemical, NeuroSMM set, 635/667 nm fluorescence (AID 1119).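 Further: probe is the protein aXip251-270 applied at 1 µg/mL to compound-printed slides; binding of probe to printed compounds measured as 667 nm fluorescence plus signal to noise.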 Particulars: higher = more signal, called active from +8 up or from −8 down.
Assay [2] is described as follows: small-molecule binders of probe aNOTCH3, primary screen, biochemical, small-molecule microarray, 635/667 nm fluorescence (AID 1120).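 Further: probe is a biotin-tagged antibody raised against NOTCH3 rather than NOTCH3 protein; score merges spot fluorescence near 667 nm with spot signal to noise.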 Particulars: higher = more signal.
A short description of assay [3]: small-molecule binders of probe aNOTCH2, primary screen, biochemical, small-molecule microarray, 635/667 nm fluorescence (AID 1121).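 Further: score merges feature fluorescence read at 667 nm with its signal to noise.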 The note with it: higher = more signal.
The target in assay [4] is Carbonic anhydrase 2 (Homo sapiens) (UniProt P00918). As to the kind of experiment: CAII small-molecule binders, profiling panel, biochemical, small-molecule microarray, Alexa647-labelled CAII (AID 1122). Particulars: CAII-A647 binding fluorescence, higher = more signal.
Assay [5] in a line: COS7 lysate on small-molecule microarray, probe aHis, 635 nm (AID 1123).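 Further: z-score combines 667nm fluorescence intensity with signal-to-noise per printed compound spot.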 Particulars: COS7 cell lysate, fluorescence, higher = more signal.
The nature of assay [6]: compound binding in COS7 lysate, probe aLAP1, primary screen, cell lysate, small-molecule microarray (AID 1124).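 Further: lysate comes from COS7 cells expressing LAP1 and is applied at 0.3 µg/mL; score merges spot fluorescence near 667 nm with signal-to-noise over triplicate slides.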 Particulars: probe aLAP1, fluorescence, higher = more signal.
The subject of the next assay is Sam68 (KHDRBS1). As to the kind of experiment: Sam68 small-molecule binders, primary screen, biochemical, small-molecule microarray, 635 nm fluorescence (AID 1125).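 Further: score merges 667 nm channel intensity with signal to noise over triplicate slides.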 The note with it: small-molecule microarray binding, higher = more signal.
The subject of assay [7] is Chordin-like protein 2 (CHRDL2). The assay can be described thus: CHRDL2 small-molecule binders, primary screen, biochemical, small-molecule microarray, 635 nm fluorescence (AID 1126).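 Further: printed compound slides probed with Chrdl2 protein at 4 µg/mL for 1 h at 4 C; score merges 667 nm emission intensity with signal to noise over three replicate slides.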 Particulars: small-molecule microarray binding, fluorescence 635 nm; higher = more signal.
Assay [8] addresses Concanavalin-A (Canavalia ensiformis) (UniProt P02866). The assay can be described thus: ConA small-molecule binders, primary screen, artefact control for SMM control protein annotation, biochemical, small-molecule microarray, Alexa647 label, 635 nm (AID 1127).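 Further: z combines 667 nm emission intensity with signal-to-noise across three replicate slides.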 Particulars: ConA-A647 binding fluorescence, higher = more signal.

Sequence of Albumin (Bos taurus) (P02769 whole entry, looked up): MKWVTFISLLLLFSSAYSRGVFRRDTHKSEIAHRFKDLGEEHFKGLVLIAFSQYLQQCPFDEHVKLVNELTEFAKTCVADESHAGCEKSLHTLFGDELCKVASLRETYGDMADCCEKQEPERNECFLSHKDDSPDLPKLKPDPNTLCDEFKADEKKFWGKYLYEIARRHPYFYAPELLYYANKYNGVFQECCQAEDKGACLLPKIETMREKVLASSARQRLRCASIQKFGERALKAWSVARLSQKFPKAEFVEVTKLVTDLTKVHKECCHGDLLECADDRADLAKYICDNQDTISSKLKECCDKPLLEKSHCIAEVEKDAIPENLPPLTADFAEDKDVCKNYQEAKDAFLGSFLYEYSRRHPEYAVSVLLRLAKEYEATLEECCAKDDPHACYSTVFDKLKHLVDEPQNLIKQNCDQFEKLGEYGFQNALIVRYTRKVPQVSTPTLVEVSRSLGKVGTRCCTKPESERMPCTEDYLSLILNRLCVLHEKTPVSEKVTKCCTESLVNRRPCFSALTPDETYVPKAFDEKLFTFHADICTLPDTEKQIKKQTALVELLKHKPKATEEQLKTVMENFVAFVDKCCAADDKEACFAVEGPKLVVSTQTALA
Sequence of Concanavalin-A (Canavalia ensiformis) (P02866 whole entry, looked up): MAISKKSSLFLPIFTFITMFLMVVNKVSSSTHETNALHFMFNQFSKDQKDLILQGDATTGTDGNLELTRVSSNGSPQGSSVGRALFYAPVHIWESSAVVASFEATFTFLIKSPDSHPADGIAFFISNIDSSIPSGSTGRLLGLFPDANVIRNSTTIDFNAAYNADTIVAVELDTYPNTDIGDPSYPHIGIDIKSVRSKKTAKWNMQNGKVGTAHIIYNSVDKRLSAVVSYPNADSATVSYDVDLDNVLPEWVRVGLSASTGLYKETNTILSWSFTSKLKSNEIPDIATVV

For the compound `O=C1O[C@@H](c2ccccc2)[C@@H](c2ccccc2)N2[C@@H](c3ccc(OCCO)cc3)[C@]3(C(=O)Nc4ccc(C#CC5(O)CCCCCC5)cc43)[C@@H](C(=O)O)[C@H]12`, the composite z-score in the assay with Albumin (Bos taurus) was 0.572; in assay [2], 0.0745; in [3], -0.0725; in assay [4], 0.685; in assay [5], 0.969; in assay [6], 0.58. The composite z-score is 1.34 in the assay on Sam68 (KHDRBS1), -0.458 in assay [7] and 0.994 in assay [8]. Also, the composite Z-score in assay [1] is -0.014 (inactive).

For the compound `COCCOC(=O)N1C(=O)[C@@]2(c3cc(C#CCC(C(=O)OC)C(=O)OC)ccc31)[C@H](C(=O)Nc1nc3ccccc3s1)[C@H]1C(=O)O[C@H](c3ccccc3)[C@H](c3ccccc3)N1[C@@H]2c1ccc(O)cc1`, the composite z-score with Albumin (Bos taurus) was 0.268; in assay [2] it was 0.512; in assay [3] it was -0.0282; in assay [4] it was 0.279; in assay [5], 1.13; in assay [6], 0.705. Besides, the composite z-score with Sam68 (KHDRBS1) was determined as 1.3; in [7], 1.07; in assay [8], 1.04. For the same compound, the composite Z-score in assay [1] was 0.247 (inactive).

For the compound `COc1ccc([Si](C)(C)[C@@H]2[C@@H](CC(=O)N3Cc4ccccc4C[C@H]3CO)O[C@]3(C(=O)N(Cc4ccc(N5CCOC5=O)cc4)c4ccccc43)[C@H]2C)cc1`, the composite z-score is -0.289 with Albumin (Bos taurus); 0.0803 in assay [2]; -0.128 in assay [3]; 0.624 in assay [4]; 1.12 in assay [5]; 0.313 in assay [6]. For the same compound, the composite z-score in the assay with Sam68 (KHDRBS1) was 1.27; in assay [7], 1.26; in [8], 1.16. The composite Z-score in assay [1] was 1.54 (inactive).

For `CN(C)CCCC[C@@H]1NC(=O)[C@@H]2C[C@H](C(=O)NCCCCCN)[C@H](c3cccc(OCCO)c3)N2C1=O`, the composite z-score was 0.49 in the assay with Albumin (Bos taurus); 0.423 in assay [2]; -0.14 in [3]; 0.727 in assay [4]; 0.482 in assay [5]; 1.27 in [6]. Besides, the composite z-score in the assay with Sam68 (KHDRBS1) worked out at 1.33; in assay [7], 0.495; in assay [8] it was 1.21. The composite Z-score in [1] is 0.932 (inactive).

For the compound `CC(C)(C)N1CC=CC23O[C@@H]4C=CCCOC(=O)C4[C@H]2C(=O)N(CCCCCCO)[C@@H]3C1=O` (stereo not given in full), the composite z-score with Albumin (Bos taurus) was -0.188; in [2], -0.0716; in [3], -0.124; in assay [4], 0.834; in [5] it was -0.0431; in [6], 0.0582. In addition, the composite z-score with Sam68 (KHDRBS1) is 0.28; in assay [7] it was -1.29; in [8], -0.202. Further, in [1], the composite Z-score was -0.192 (inactive).

For `O=C1[C@H]2C=C(I)[C@H](C[C@@H]2c2ccccc2)[C@@]12CO2`, the composite z-score with Albumin (Bos taurus) is -0.406; in assay [2] it was -0.0647; in [3], -0.153; in assay [4], -0.154; in assay [5] it was -0.234; in assay [6], -0.225. Moreover, the composite z-score with Sam68 (KHDRBS1) is 0.0643; in assay [7] it was 0.664; in [8], -0.267. Besides, the composite Z-score in [1] is -0.623 (inactive).

Regarding `C=C(C)[C@@H]1CC=C(C(O)C2C=CC3C(=O)N(c4ccccc4)C(=O)C3N2Nc2ccc([N+](=O)[O-])cc2)CC1` (stereo not given in full), the composite z-score in the assay with Albumin (Bos taurus) came to 0.83; in [2], 0.0254; in assay [3] it was 0.09; in [4] it was 0.558; in assay [5], 2.92; in assay [6] it was 0.22. Also, the composite z-score in the assay on Sam68 (KHDRBS1) was 1.32; in [7], 0.077; in assay [8], 0.246. Moreover, the composite Z-score in assay [1] was 0.115 (inactive).

On to `O=C1C[C@]2(c3ccc([N+](=O)[O-])cc3)C(=O)N(C3CC3)c3cc(CO)ccc3[C@H]2N1C1CCCCC1`, for which the composite z-score with Albumin (Bos taurus) is -0.806; in assay [2] it was -0.103; in assay [3] it was -0.172; in [4] it was -0.0953; in [5], 0.792; in assay [6] it was 0.835. The composite z-score in the assay on Sam68 (KHDRBS1) was 0.0418; in assay [7], -0.308; in assay [8] it was 0.55. In addition, the composite Z-score in [1] was 0.127 (inactive).

With `CC(C)NC(=O)[C@@H]1c2ccccc2C(=O)N(Cc2ccc(OC(F)(F)F)cc2)[C@H]1c1ccc(CO)cc1`, the composite z-score with Albumin (Bos taurus) was -0.215; in assay [2] it was 0.503; in assay [3], 0.321; in [4], 0.268; in [5] it was 1.35; in [6], 0.651. Besides, the composite z-score is 1.3 in the assay with Sam68 (KHDRBS1), 0.215 in assay [7] and 0.882 in assay [8]. The composite Z-score in [1] is -0.194 (inactive).

For `COC(=O)[C@@]1(Cc2ccc(F)cc2)[C@H]2c3cc(C(=O)N4CCCC4)n(Cc4ccccn4)c3C[C@H]2CN1C(=O)c1ccccc1`, the composite z-score with Albumin (Bos taurus) came to 0.0228; in assay [2], 0.547; in [3], 0.417; in assay [4], 0.482; in [5], 2.95; in assay [6], 0.382. The composite z-score with Sam68 (KHDRBS1) was 1.17; in assay [7], -0.22; in assay [8], 0.627. In addition, the composite Z-score in assay [1] is -0.104 (inactive).

Turning to `CCCC=C(CCC)[C@@H](NC(=O)c1ccc(C(F)(F)F)cc1)c1ccc(C(F)(F)F)cc1`, the composite z-score with Albumin (Bos taurus) is 1.01; in assay [2], 0.326; in assay [3], 0.105; in assay [4], 0.205; in assay [5], 2.94; in assay [6] it was -0.0554. The composite z-score with Sam68 (KHDRBS1) is 1.31; in [7], -0.748; in assay [8], 1.07. The composite Z-score in assay [1] was -0.523 (inactive).
